The record followed here is PubChem BioAssay.

The structures appear in SMILES notation. Active and inactive are the calls of the source.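 How the source made its calls: active means z-score of at least 1.8 in each of two replicates, scored against plate mean and spread of sample wells; inactive means the rest.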

The nature of the test: viability rescue of complex I mutant cybrids, primary screen, cell-based, galactose medium, ATP luminescence (AID 1645843).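 Further: positive z means more ATP and so rescue of galactose-driven cybrid death.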 To be noted: complex I mutant cybrid cells, 72 h, active compounds read high.
As to `c1ccc(-n2cc(-c3ccnc(NCc4cnc5ccccn45)n3)cn2)cc1`, the z-score was -1.09 (inactive).
Consider `COc1cc(N2CCN(Cc3ccc(F)cc3)C(=O)C2)ncn1`, for which the z-score was -0.36 (inactive).
With `O=C(C1CCCCCC1)N1CCC(n2cc(-c3ccsc3)nn2)CC1`, the z-score is -0.215 (inactive).
To `Cn1cc(-c2cc(C(=O)N3CCc4ccccc4C3)c3cc(F)ccc3n2)cn1` belongs 1 (inactive); to `CC(CCCC(C)(C)O)NC/C=C/c1ccc(F)cc1` (centres undefined), -0.51 (inactive); to `CC(C)CCC(=O)N1CCCCC1CCc1ccc(O)cc1` (centres undefined), -0.375 (inactive).
To `Cn1cc(-c2ccccc2OC2(C(=O)O)CCSCC2)cn1` belongs 1.44 (inactive); to `OCCCCCNCC1(N2CCOCC2)CCCCCC1`, -0.47 (inactive); to `COc1cccc(CC(=O)NCc2ccc(Cl)s2)c1`, -0.145 (inactive).
Under `Cc1cccc2c(C(=O)N(C)C(C)C)cc(-c3cnc(-c4cccnc4)nc3)nc12` stands -0.13 (inactive).
As to `O=C(Cn1ccc(-c2cccnc2)n1)Nc1ccnn1Cc1cccs1`, the z-score was -0.545 (inactive).
Under `Cc1nn(C)c(C)c1-c1ccnc(NCc2ccc3nsnc3c2)n1` stands -0.665 (inactive); under `CCn1cc(-c2cc(C(=O)N3CCN(C)C(=O)C3C)c3ccc(C)cc3n2)cn1` (centres undefined), -0.19 (inactive).
Consider `CC(C)Oc1cccc(C(=O)N2CCC(n3cc(C(C)(C)O)nn3)CC2)c1`, for which the z-score is -0.52 (inactive).
As to `Cc1nn(C)c(C)c1-c1ccnc(NCC(C)Oc2cccnc2)n1` (centres undefined), the z-score was 1.26 (inactive).
As to `CC(C)Cc1noc(C2C3CCC4C(CCC32)C4(Cl)Cl)n1` (centres undefined), the z-score was -0.52 (inactive).
`COc1ccc(F)cc1-c1cnn(CC(=O)Nc2cc(C)nn2C)c1`: the z-score was 0.085 (inactive).
In the case of `CC1Cc2cc(C(=O)N3CCC(n4cc(CCO)nn4)CC3)ccc2O1` (centres undefined), the z-score was 0.36 (inactive).
Under `Cc1cc2c(=O)n(Cc3nc4ccccc4[nH]3)cnc2s1` stands -0.615 (inactive); under `COc1ccc(CNCC2COCCO2)cc1OC` (centres undefined), 3.29 (active).
To `CCCCCNC(=O)N1CCC2(CC1)Nc1ccccc1N(CC)C2=O` belongs -0.065 (inactive).
To `O=C(c1ccccc1-c1nn[nH]n1)N1CCc2[nH]cnc2C1c1ccccn1` (centres undefined) belongs 0.23 (inactive); to `Cc1cnc(CNC(=O)c2cccc(Nc3ncnc4c3cnn4C)c2)cn1`, -0.83 (inactive).
With `Cc1cccc2c(C(=O)N3CCC(C)(C)C3)cc(-c3cnc(C4CC4)nc3)nc12`, the z-score was 2.3 (active).
`c1cnn(-c2ccc(N3CCC(N4CCC4)CC3)cc2)c1`: the z-score is -0.48 (inactive).
Under `Cc1nc(CN(C)C2CCN(c3ccc(-n4cccn4)cc3)CC2)cs1` stands 0.655 (inactive).
In the case of `OC[C@@H](Cc1ccccc1)NC1CCCCCC1`, the z-score was -0.55 (inactive).
To `O=C(c1cc(-c2cncnc2)nc2cc(F)ccc12)N1CCCC1Cc1cccnc1` (centres undefined) belongs 0.765 (inactive); to `Cc1c(C(F)(F)F)nc(-c2ccc(CN(C)Cc3ccccn3)cc2)[nH]c1=O`, -0.485 (inactive); to `Cc1ccc2nc(-c3cnc(C(C)(C)C)nc3)cc(C(=O)N(C)C(C)C)c2c1`, -0.47 (inactive).
To `COc1ccc(-c2ccc3cc(Cl)ccc3n2)c(OC)c1` belongs 1.15 (inactive); to `O=C(C1CCCCCC1)N1CCC(n2cc(C3CC3)nn2)CC1`, -0.53 (inactive); to `Cc1csc2c(=O)n(Cc3ccc(Cl)s3)cnc12`, -0.505 (inactive).
Under `CC(C)c1ncc(-c2cc(C(=O)N(C)C(C)C)c3ccc(F)cc3n2)cn1` stands -0.51 (inactive).
In the case of `Nc1ncc(-c2ccc(Cl)cc2Cl)cn1`, the z-score is -0.065 (inactive).
To `COc1ccc(OC)c(-c2ncnc3sc(C)c(C)c23)c1` belongs 0.645 (inactive); to `OC[C@H](Cc1ccccc1)NC1CCCCCC1`, -0.555 (inactive); to `Cc1cc(CN2CCNCC2)ccc1OC1(C(=O)O)CCSCC1`, 0.115 (inactive).
Regarding `COc1ccc2c(c1)CC(c1nc(Cc3cccs3)no1)CO2` (centres undefined), the z-score is -0.1 (inactive).
